# Screening results (PubChem BioAssay)
# In the library only some 2.9% were active in any assay of this set; here they are far more common.
# MEKK2wt PB1 HTS: raises or lowers MEK5 binding to wildtype human MEKK2 PB1 domain; Q9Y2U5; bead flow cytometry, Alexa488-MEK5 binding to MEKK2 WT; actives lie on both sides; binding response (% of control), % at 10 µM; hit rate 1.1% among 290,000; AID 1531; in the data active = binding response below about 67% or above about 130%
# ABCB6 inh MLPCN: blocks the human ABCB6 transporter. Q9NP58. K562-ABCB6 porphyrin accumulation, flow cytometry, 1 h; active compounds read low. fluorescence ratio to DMSO, % at 10 µM. hit rate 0.19% among 360,000;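 active = fluorescence ratio to DMSO below 75%, the collection mean minus 3 SD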;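 note: signal is porphyrin accumulated inside mitochondria; 100% equals median channel fluorescence of DMSO control wells; lower ratio means ABCB6 inhibition with less porphyrin fluorescence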
# CRFBP-R2 agonist: CRF-BP/CRF-R2 complex agonism; HEK293 CRF-R2/CRF-BP, calcium dye fluorescence (FLIPR); percent of saturating CRF peptide response; activation, % at 13.2 µM; hit rate 0.46% among 350,000; AID 588473;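 active = activation of at least 50%, plus an integration ratio under a set limit after plate pattern correction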;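 note: plate controls were neutral control wells without compound for no effect and CRF at EC100 for full effect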
# MEKK3 PB1 HTS: MEKK3-MEK5 PB1 interaction, increase or decrease; AID 1529; Q99759; hit rate 1.4% among 290,000; binding response (% of control), % at 10 µM; bead-based flow cytometry, Alexa488-MEK5 binding to MEKK3; actives lie on both sides; 0 = blocked by unlabeled MEK5, 100 = vehicle;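 active = binding response more than 3 SD above or below the average of its plate-row segment, actives on both sides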;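 note: Alexa488 bead fluorescence after subtracting the streptavidin-only scavenger bead signal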
# CRFBP-R2 block: blocks CRF-induced signaling of the CRF-BP/CRF-R2 complex | HEK293 CRF-R2/CRF-BP, CRF-induced calcium fluorescence | inhibition, % at 11.8 µM | hit rate 0.59% among 350,000;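 active = inhibition of the ligand-induced calcium signal above about 50% at the single tested concentration, limit read from the data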
# MEKK2 mut-MEK5: signal of MEK5 binding to mutant human MEKK2 PB1 domain; bead flow cytometry, Alexa488-MEK5 binding to MEKK2 mutant; percent response, % at 10 µM; hit rate 0.35% among 290,000; in the data active = percent response above about 24%, passing the limit was not always enough
# Numbers without * were called inactive; · = no result shown; [ ] = dose if it differs, or a comment.
SMILES,MEKK2wt PB1 HTS,ABCB6 inh MLPCN,CRFBP-R2 agonist,MEKK3 PB1 HTS,CRFBP-R2 block,MEKK2 mut-MEK5
CN(c1ccccc1)S(=O)(=O)c1ccc(NC(=O)c2nc(S(C)(=O)=O)ncc2Cl)cc1,100,40*,22,102,0,2
COc1cc(C)c(S(=O)(=O)NCc2ccc3c(c2)OCO3)cc1C,106,71*,-1,101,12,1
CCCNC(=S)Nc1ccc(Cl)cc1C,115,102,-1,103,-5,3
CN(C(=O)c1cccc(NC(=O)Cc2ccc(NC(=O)C3CCCN(C(=O)CCc4ccccc4)C3)cc2)c1)C1CCCCC1 (stereo not drawn),·,96,-1,·,67*,·
Cc1ccc(NC(=O)COC(=O)c2ccc(=O)n(Cc3ccccc3)n2)cc1F,·,104,1,·,-7,·
COP(=O)(OC)c1nc(-c2ccc([N+](=O)[O-])cc2)oc1N1CCCCC1,97,96,54*,98,-44,1
COc1ccc(C(C)NC(=O)C2CCN(CCCc3ccccc3)CC2)cc1OC (stereo not drawn),·,101,·,·,·,·
CC(=O)Nc1ccc(OCC[n+]2cccc(C(N)=O)c2)cc1,103,89,0,103,61*,7
O=C(Cc1ccc([N+](=O)[O-])cc1)NCc1cccnc1,100,97,1,99,-3,0
COc1ccc(Cl)cc1NS(=O)(=O)c1cccc(C(=O)NCCCN2CCCC2=O)c1,104,97,3,106,7,5
COc1ccc(CN(C(=O)c2nsc(Cl)c2Cl)C(C(=O)NC2CCCC2)c2ccc(OC)cc2)cc1 (stereo not drawn),93,110,53*,106,-10,-1
N#Cc1ccc(CC(=O)c2ccccc2)[nH]c1=O,·,100,58*,·,-76,·
CC1CN(C(=O)Cn2c(=O)oc3ccccc32)CC(C)O1 (stereo not drawn),102,96,2,103,5,2
O=[N+]([O-])c1cccc(/C=N\N=C2c3ccccc3-c3ccccc32)c1O,83,104,-3,91,58*,-3
COc1ccc(NC(=S)NCc2cccnc2)cc1,94,102,1,103,92*,2
CCCS(=O)(=O)c1nc(S(=O)(=O)c2ccc(C)cc2)c(N2CCC(C)CC2)s1,98,96,4,102,2,0
Cc1cccc(N(CC(=O)NCCSc2nc3ccccc3s2)S(=O)(=O)c2ccccc2)c1,101,·,·,99,·,-1
O=S1(=O)N=C(c2ccccc2)c2ccccc21,·,93,-2,·,-4,·
Cc1ccccc1NS(=O)(=O)c1ccc(C)c(C(=O)N2CCOCC2)c1,103,95,1,103,54*,6
Cc1nn(Cc2ccc(Cl)cc2)c(C)c1NC(=O)c1ccc([N+](=O)[O-])cc1,93,91,-1,99,56*,12
COCc1cc(C)nc(OCC(=O)N/N=C/c2ccc(O)cc2O)c1C#N,89,110,0,93,3,-3
Cc1ccc(OCC(=O)NNC(=S)NC(=O)c2ccc(Br)o2)c(C)c1,97,105,51*,103,-15,-3
CC(C)(C)c1cc(NC(=O)C2(C)CCN2C(=O)c2ccccc2CCc2ccccc2)no1 (stereo not drawn),·,97,·,·,·,·
CN1C2CCC1/C(=C/c1cccn1C)C(=O)/C2=C\c1cccn1C,95,99,237*,100,-268,4
O=C(NCCCN1CCOCC1)c1ccc2c(c1)N(Cc1ccc(Cl)cc1)C(=O)c1ccccc1S2=O (stereo not drawn),114,103,12,100,-29,2
SMILES,MEKK2wt PB1 HTS,ABCB6 inh MLPCN,CRFBP-R2 agonist,MEKK3 PB1 HTS,CRFBP-R2 block,MEKK2 mut-MEK5
Cc1sc2ncnc(N/N=C/c3ccc(O)cc3)c2c1C,108,98,0,105,4,7
Cc1ccc(S(=O)(=O)Nc2c(C)nn(C)c2C)cc1,98,101,1,97,2,-3
O=C(C1=C[C@H](c2ccc(C(F)(F)F)cc2)C[C@H](OCCCCO)O1)N1CCN(Cc2ccccc2)CC1,96,95,0,99,-7,-4
CCN(C[C@H]1N[C@@](C)(C(=O)OC)[C@H]2C(=O)N(C)C(=O)[C@@H]12)C(=O)Nc1ccccc1,·,106,-1,·,-21,·
CCN1CCc2c(sc(NC(=O)c3ccc(S(=O)(=O)N(CC)c4ccccc4)cc3)c2C(N)=O)C1,97,147,201*,100,-150,4
CCOc1nc2c(c(=O)n(C)c(=O)n2C)n1Cc1ccccc1Cl,76,97,-2,75,5,-7
Cc1ccc(S(=O)(=O)NC(C(=O)O)c2ccccc2)cc1 (stereo not drawn),102,94,133*,97,-176,0
Cc1nn(C(C)C(=O)O)c(=O)c2ccccc12 (stereo not drawn),86,103,-4,95,57*,-10
CCCCN(C)CCNC(=O)c1cc(-c2cccnc2)nc2ccc(S(=O)(=O)N3CCC(C)CC3)cc12,136*,102,1,103,-2,14
CCOC(=O)C1=C(C)N=C2SCCC(=O)N2[C@@H]1/C=C/c1ccccc1,114,93,-2,110,3,8
CC(C)(C)C(=O)N1N=C(c2cccc(NS(C)(=O)=O)c2)CC1c1cccs1 (stereo not drawn),89,100,1,102,-2,-12
COc1ccc(N2C(=O)CSC2c2ccc(F)cc2)cc1 (stereo not drawn),99,104,-4,104,1,0
CCN(CC)c1ccc2cc(C(N)=O)c(=N)oc2c1,97,153,258*,98,-249,-1
Cc1cc2c(NS(=O)(=O)c3ccc(F)cc3)cccc2nn1,102,103,0,102,113*,3
CCCCc1oc2ccccc2c1C(=O)c1cc(I)c(OCCN(CC)CC)c(I)c1,163*,94,-2,119,-6,51*
COc1cc(O)c2c(c1)COC2=O,104,97,-1,99,60*,1
Cc1c(Cc2ccccc2)c(=O)oc2cc(OC(C)C(=O)NCC3CCC(C(=O)O)CC3)c(Cl)cc12 (stereo not drawn),101,100,0,105,0,5
N#CC(C#N)=C1C=C2C=C(N3CCCCC3)CCC2CC1 (stereo not drawn),86,·,187*,100,-154,-6
Cc1oc(-c2cc(F)ccc2F)nc1CN1CCN(C)C(=O)[C@@H]1C,22*,100,1,54,-2,-11
CC1=C(C(=O)N2CCCCCC2)CC(CC(=O)NCCc2ccccn2)C(=O)N1CCC1=CCCCC1 (stereo not drawn),·,102,·,·,·,·
COc1ccc(/C=C/C(=O)NCc2cccnc2)cc1,101,96,0,99,0,-1
O=[N+]([O-])c1ccc(N/N=C/c2c[nH]c3ccccc23)c(S(=O)(=O)Nc2ccc(Cl)cc2)c1,·,398,94*,·,-190,·
COc1ccccc1-n1c(=S)sc2c(=O)n(Cc3ccco3)c(SC)nc21,93,100,3,98,60*,0
O=C(CCCn1c(=S)[nH]c2ccsc2c1=O)NC1CCCCC1,100,100,-1,100,-14,1
